Source: PubChem BioAssay
This is a sample that favours compounds with a hit; in the whole collection about 7.6% have one here.
Cy5 interf NS3h = counter-screen for HCV NS3 helicase inhibitors: fluorescence interference; fluorescence interference ratio at 100 µM; Cy5-dT15 DNA with NS3h; actives lie on both sides; signal over control mean, under 1 quenches; hit rate 6% among 16,000;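 active = compound fluorescence over control fluorescence at most 0.8, a quencher, or at least a set upper limit, an enhancer; inactive = ratio between 0.8 and the set upper limit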
HCV NS3h FP = blocks HCV NS3 helicase binding to DNA. NS3h Cy5-dT15 DNA binding, fluorescence polarization. inhibition, % at 100 µM. hit rate 1.6% among 16,000. AID 687043;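 active = inhibition above the average over every tested compound plus 3 SD, cut at about 40% in these data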
NS3h confirm = confirmation of hepatitis C virus NS3 helicase inhibitors. shares compounds with HCV NS3h FP. NS3h binding to Cy5-dT15 DNA, fluorescence polarization. inhibition, % at 100 µM. hit rate 20% among 240;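 active = percent inhibition of 50% or more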
SSB-DNA FP CB = disrupts E. coli SSB binding to DNA in counter-screen; E. coli SSB binding Cy5-dT15, fluorescence polarization; inhibition, % at 100 µM; shares compounds with HCV NS3h FP; AID 720486; hit rate 40% among 240;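 active = inhibition of at least 50%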;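 note: displacers lower Cy5 polarization so higher inhibition means more SSB displaced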
Target sequence (P0AGE0 whole entry, looked up): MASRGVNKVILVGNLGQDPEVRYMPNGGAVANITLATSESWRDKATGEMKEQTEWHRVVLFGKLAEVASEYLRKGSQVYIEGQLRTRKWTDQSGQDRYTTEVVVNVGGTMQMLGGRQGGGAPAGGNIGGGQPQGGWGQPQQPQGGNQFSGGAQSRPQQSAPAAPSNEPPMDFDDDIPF
Cy5 SSB fluor CB = enhances or quenches Cy5-DNA fluorescence with E. coli SSB; shares compounds with HCV NS3h FP; Cy5-dT15/E. coli SSB fluorescence interference; actives lie on both sides; fluorescence interference ratio at 100 µM; hit rate 8% among 240; AID 720487;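 active = fluorescence interference ratio at or above 1.2, signal boosting, or at or below 0.8, signal quenching; inactive = ratio between 0.8 and 1.2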;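 note: ratio of compound well signal to mean negative control signal so 1 means no effect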
Cy5 interf conf = confirmation counter-screen for HCV NS3 helicase inhibitors: fluorescence interference. fluorescence interference ratio at 100 µM, hits read low. hit rate 44% among 240. Cy5-dT15 DNA/NS3h fluorescence interference counterscreen. shares compounds with HCV NS3h FP;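 active = fluorescence interference ratio at or below 0.8 quencher or at or above a set limitenhancer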;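 note: ratio of compound fluorescence to mean of negative controls so 1 means no interference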
* marks the source's active call; other numbers are inactive results.

How did O=C(c1nn2c(c1Cl)NC(c1cccs1)CC2C(F)(F)F)N1CCOCC1 (stereo not given) do in these assays?
Cy5 interf NS3h: 0.67*; HCV NS3h FP: 1

Results for COc1ccc(C(=O)Nc2ccc3nn(-c4ccc(F)cc4)nc3c2)cc1Br ?
Cy5 interf NS3h: 0.98; HCV NS3h FP: -29

How did Cc1cc(C)cc(N2C(=O)NC(=O)/C(=C\c3ccc(I)o3)C2=O)c1 do in these assays?
Cy5 interf NS3h: 1.1; HCV NS3h FP: 46*; NS3h confirm: 39; SSB-DNA FP CB: 92*; Cy5 SSB fluor CB: 1; Cy5 interf conf: 1

How did CCOC(=O)Nc1cc([N+](=O)[O-])ccc1Cl do in these assays?
Cy5 interf NS3h: 0.98; HCV NS3h FP: 19

How did C=CCOc1ccccc1C=C1C(=O)NC(=S)NC1=O do in these assays?
Cy5 interf NS3h: 0.92; HCV NS3h FP: 56*; NS3h confirm: 40; SSB-DNA FP CB: 107*; Cy5 SSB fluor CB: 0.9; Cy5 interf conf: 1

What do the screens show for `O=C(Nc1cc(Cl)cc(Cl)c1)C(c1ccccc1)c1ccccc1`?
Cy5 interf NS3h: 1.1; HCV NS3h FP: -7

Results for CCOc1cc(/C=C(\C#N)c2nn(CCO)c(N)c2C#N)cc(Br)c1OC ?
Cy5 interf NS3h: 0.99; HCV NS3h FP: -18

Results for Cc1ccc(N2C(=O)C(Cl)=C(N3CCN(c4ccccc4)CC3)C2=O)c(C)c1 ?
Cy5 interf NS3h: 1.1; HCV NS3h FP: 14

What do the screens show for `CSc1ccccc1N1C(=O)C=CC1=O`?
Cy5 interf NS3h: 1; HCV NS3h FP: 22; NS3h confirm: 41; SSB-DNA FP CB: -2; Cy5 SSB fluor CB: 0.97; Cy5 interf conf: 0.75*

Results for COc1ccccc1C1=NN(C(=O)CCC(=O)O)C(c2ccc(Br)cc2)C1 (stereo not given) ?
Cy5 interf NS3h: 1.1; HCV NS3h FP: 1

What do the screens show for `O=C(Nc1nc(CC23CC4CC(CC(C4)C2)C3)cs1)c1ccc(F)cc1`?
Cy5 interf NS3h: 1.1; HCV NS3h FP: 11

How did COC(=O)c1cc(-c2ccc(/C=C3/N=C(c4ccccc4)OC3=O)o2)ccc1Cl do in these assays?
Cy5 interf NS3h: 1; HCV NS3h FP: 7

Results for O=C(Nc1nnc(Cc2ccc(Cl)cc2)s1)c1ccccc1F ?
Cy5 interf NS3h: 0.7*; HCV NS3h FP: 25

Results for O=C(c1cc2n(n1)C(C(F)(F)F)CC(c1ccc(Cl)cc1)N2)N1CCN(c2ccccc2)CC1 (stereo not given) ?
Cy5 interf NS3h: 0.93; HCV NS3h FP: 24

What do the screens show for `O=C1C(=O)N(c2nc3ccccc3s2)C(c2ccccc2Cl)C1=C(O)c1ccccc1` (stereo not given)?
Cy5 interf NS3h: 1; HCV NS3h FP: 39; NS3h confirm: -4; SSB-DNA FP CB: -2; Cy5 SSB fluor CB: 1; Cy5 interf conf: 0.76*

How did O=C1NN(c2ccccc2)C(=O)/C1=C/c1cccc2ccccc12 do in these assays?
Cy5 interf NS3h: 1; HCV NS3h FP: 19

Results for Cc1ccc(C(O)(CNCc2ccccc2)c2ccc(Br)cc2)cc1 (stereo not given) ?
Cy5 interf NS3h: 0.93; HCV NS3h FP: 7

How did CCCCn1c(CN2C(=O)c3ccccc3C2=O)nc2ccccc2c1=O do in these assays?
Cy5 interf NS3h: 1; HCV NS3h FP: -2

How did CC(=O)Oc1ccc(N2C(=O)c3ccc(C(=O)c4cccc([N+](=O)[O-])c4)cc3C2=O)cc1 do in these assays?
Cy5 interf NS3h: 1; HCV NS3h FP: 5

How did COc1cc(/C=C2/SC(=S)NC2=O)ccc1OC(=O)c1ccccc1Br do in these assays?
Cy5 interf NS3h: 1.1; HCV NS3h FP: 42*; NS3h confirm: 8; SSB-DNA FP CB: 2; Cy5 SSB fluor CB: 1; Cy5 interf conf: 0.78*

How did CCc1ccc(N2CC(C(=O)NC)CC2=O)cc1 (stereo not given) do in these assays?
Cy5 interf NS3h: 1; HCV NS3h FP: 2

What do the screens show for `COc1cccc(/C=C2/SC(N)=NC2=O)c1`?
Cy5 interf NS3h: 1.3*; HCV NS3h FP: 53*; NS3h confirm: -8; SSB-DNA FP CB: 3; Cy5 SSB fluor CB: 0.97; Cy5 interf conf: 1

Results for O=C1N=c2ccccc2=C1N=Nc1nc(O)c(-c2c(O)[nH]c3ccccc23)s1 ?
Cy5 interf NS3h: 0.4*; HCV NS3h FP: 124*; NS3h confirm: 14; SSB-DNA FP CB: 32; Cy5 SSB fluor CB: 0.76*; Cy5 interf conf: 0.73*

Results for COC(=O)C1=C(C)NC2=C(C(=O)c3ccccc32)C1c1ccc(OCc2ccccc2Cl)c(Cl)c1 (stereo not given) ?
Cy5 interf NS3h: 1; HCV NS3h FP: -1

How did C=CCN1C(=O)NC(=O)/C(=C/C=C/c2ccco2)C1=O do in these assays?
Cy5 interf NS3h: 1.3*; HCV NS3h FP: 78*; NS3h confirm: 46; SSB-DNA FP CB: 41; Cy5 SSB fluor CB: 1.1; Cy5 interf conf: 0.76*

Results for Cn1c2c(c3cc(F)ccc31)CCCC2=O ?
Cy5 interf NS3h: 0.91; HCV NS3h FP: -6
